Experimental data from PubChem BioAssay.
This is one part of the list. Active and inactive are the calls of the source.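 Rule for the calls, unless noted: active = signal rise of 40% or more at 20 µM, treated as a fluorescence artifact; inactive = the rest.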

Legend:
[1] = target: Protein Mdm4 (Homo sapiens) + E3 ubiquitin-protein ligase Mdm2 (Homo sapiens) (UniProt O15151+Q00987); assay: retested Mdm2-MdmX interaction blockers, confirmation, cell-based, luminescence, single concentration, set 2 (AID 504601;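 active = mean inhibition of the luminescence signal across two replicates at or above 26 percent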); conditions: SaOS-2 split-luciferase Mdm2/MdmX complementation, at 8 µM, stronger effect = higher value
[2] = target: Tumor necrosis factor receptor superfamily member 10B (Homo sapiens) (UniProt O14763); assay: caspase-8 TRAIL sensitization, hit retest, confirmation, cell-based, NB7+caspase-8, with/without TRAIL, luminescence panel (AID 651596; in the data active = activity above about 50%); conditions: NB7 neuroblastoma + caspase-8, TRAIL sensitization, luminescence viability, with TRAIL, mean of runs, at 10 µM, stronger effect = higher value
[3] = as above; conditions: NB7 neuroblastoma + caspase-8, without TRAIL, luminescence viability, without TRAIL, mean of runs, at 10 µM
[4] = target: Tumor necrosis factor receptor superfamily member 10B (Homo sapiens) (UniProt O14763); assay: TRAIL sensitizers in caspase-8 expressing neuroblastoma cells, dose response, NB7 cells plus caspase-8, luminescence, panel (AID 652002); conditions: NB7 neuroblastoma +caspase-8, TRAIL sensitization, luminescence viability, NB7+Caspase-8, with TRAIL, run 1; at 12.5 µM (top of the series)
[5] = target: Tumor necrosis factor receptor superfamily member 10B (Homo sapiens) (UniProt O14763); assay: as above; conditions: NB7 neuroblastoma +caspase-8, TRAIL sensitization, luminescence viability, NB7+Caspase-8, with TRAIL, run 2; at 12.5 µM (top of the series)
[6] = as above; conditions: NB7 neuroblastoma +caspase-8, no TRAIL, compound-alone cytotoxicity counter-screen, luminescence viability, NB7+Caspase-8, run 1; at 12.5 µM (top of the series) unless noted
[7] = as above; conditions: NB7 neuroblastoma +caspase-8, no TRAIL, compound-alone cytotoxicity counter-screen, luminescence viability, NB7+Caspase-8, run 2; at 12.5 µM (top of the series) unless noted
[8] = Apaf-1 inhibitors, single-dose retest, confirmation, biochemical, fluorescence, DEVD-Rh110, 20 µM (AID 504614;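 active = mean inhibition of at least 40% at 20 µM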;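 note: plate controls were DMSO wells for no effect and DEVD-CHO caspase inhibitor control wells for full effect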); conditions: reconstituted apoptosome, caspase-3 DEVD-Rh110 fluorescence; at 20 µM; stronger effect = higher value
[9] = Rh110 fluorescence interference by putative Apaf-1 inhibitors, confirmation, artefact control for Apaf-1 inhibitor project, biochemical, 20 µM (AID 504615); conditions: quenched caspase reaction, at 20 µM, stronger effect = higher value
[10] = inhibitors of PAF-induced NF-kB signaling, retest, confirmation, cell-based, GFP fluorescence, single concentration (AID 602472; in the data active = inhibition above about 40%;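 note: stimulus PAF is a Pseudomonas aeruginosa filtrate and not platelet activating factor; plate controls were DMSO wells with stimulus for no effect and unstimulated DMSO wells for full effect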); conditions: KKLEB CF airway cells, overnight, at 5 µM, stronger effect = higher value
[11] = inhibitors of PAF-induced NFkB signaling in CF airway cells, dose response, cell-based, uHTS hits, panel, cytotoxicity readout (AID 624344); conditions: CF bronchial epithelial cells, PAF-induced NFkB reporter inhibition, with PAF, run 1; at 79 µM (top of the series) unless noted
[12] = as above; conditions: CF bronchial epithelial cells, PAF-induced NFkB reporter inhibition, with PAF, run 2; at 79 µM (top of the series) unless noted
[13] = Peg3 promoter reporter inhibitors, retest, confirmation, cell-based, HeLa, luciferase reporter, single concentration (AID 602417;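 active = at 20 µM dose, 40% or more inhibition averaged across four replicates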); conditions: HeLa PEG-Prom luciferase reporter, luminescence, overnight; at 20 µM; stronger effect = higher value
[14] = HIF-2a reporter inhibitor retest, confirmation, luminescence, 786-0 RCC cells (AID 651580;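 active = mean inhibition across four replicates of at least 40 percent at the single tested concentration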); conditions: HIF-2a luciferase reporter luminescence, overnight, at 18.8 µM, stronger effect = higher value
[15] = HIF-1a luciferase reporter signal reduction – MiaPaCa-2 cells, single concentration, counter-screen for HIF-2a inhibitor project, confirmation (AID 651589;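 active = mean inhibition of the reporter signal across four replicates at the single tested dose of 50% or more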); conditions: MiaPaCa-2 HIF-1a luciferase reporter, desferoxamine, overnight; at 18.8 µM; stronger effect = higher value
PEG-3 [16] = target: PEG-3 (UniProt Q6IN02); assay: Peg3 promoter luciferase inhibitors, potency, dose response, cell-based, HeLa, CREF/GAPDH counter-screen panel (AID 624167); conditions: CREF/GAPDH counter-screens; HeLa PEG-Prom luciferase reporter, overnight, run 1, dose range 1, at 100 µM (top of the series) unless noted
PEG-3 [17] = target: PEG-3 (UniProt Q6IN02); assay: as above; conditions: CREF/GAPDH counter-screens; HeLa PEG-Prom luciferase reporter, overnight, run 2, dose range 1, at 100 µM (top of the series) unless noted
[18] = fluorescence interference of Apaf-1 inhibitor hits, dose response, artefact control for Apaf-1 inhibitor project (AID 588538; call rule not given here); conditions: fluorescence interference counterscreen, Apaf-1 assay format

Chain of Protein Mdm4 (Homo sapiens) + E3 ubiquitin-protein ligase Mdm2 (Homo sapiens) (O15151 whole entry, looked up): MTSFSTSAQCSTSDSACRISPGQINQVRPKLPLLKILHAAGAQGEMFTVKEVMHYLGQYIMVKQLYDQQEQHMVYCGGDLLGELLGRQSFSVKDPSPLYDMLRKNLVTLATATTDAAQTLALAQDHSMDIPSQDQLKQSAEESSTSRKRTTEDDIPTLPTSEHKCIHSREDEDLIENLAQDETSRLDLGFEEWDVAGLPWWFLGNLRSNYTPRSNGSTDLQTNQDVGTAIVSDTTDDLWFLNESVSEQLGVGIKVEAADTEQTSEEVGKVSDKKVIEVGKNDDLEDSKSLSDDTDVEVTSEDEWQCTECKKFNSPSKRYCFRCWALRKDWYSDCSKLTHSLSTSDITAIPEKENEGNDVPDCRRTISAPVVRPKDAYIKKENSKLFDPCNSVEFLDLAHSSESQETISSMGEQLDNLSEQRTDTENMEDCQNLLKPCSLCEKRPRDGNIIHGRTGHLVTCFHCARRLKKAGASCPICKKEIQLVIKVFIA
Chain of Protein Mdm4 (Homo sapiens) + E3 ubiquitin-protein ligase Mdm2 (Homo sapiens) (Q00987 whole entry, looked up): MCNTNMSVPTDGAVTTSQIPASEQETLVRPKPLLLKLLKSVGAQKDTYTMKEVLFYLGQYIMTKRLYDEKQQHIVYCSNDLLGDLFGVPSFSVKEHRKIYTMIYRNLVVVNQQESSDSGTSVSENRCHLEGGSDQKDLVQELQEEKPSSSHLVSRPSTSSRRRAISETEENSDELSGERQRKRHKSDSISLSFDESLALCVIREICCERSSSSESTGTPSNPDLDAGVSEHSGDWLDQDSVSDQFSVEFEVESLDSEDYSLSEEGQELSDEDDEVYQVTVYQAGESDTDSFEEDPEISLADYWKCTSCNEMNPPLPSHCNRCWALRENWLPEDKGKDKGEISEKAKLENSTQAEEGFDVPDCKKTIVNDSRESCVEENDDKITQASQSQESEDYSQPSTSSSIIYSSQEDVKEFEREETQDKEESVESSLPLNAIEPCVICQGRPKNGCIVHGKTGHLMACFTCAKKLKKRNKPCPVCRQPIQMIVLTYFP
Chain of Tumor necrosis factor receptor superfamily member 10B (Homo sapiens) (O14763 whole entry, looked up): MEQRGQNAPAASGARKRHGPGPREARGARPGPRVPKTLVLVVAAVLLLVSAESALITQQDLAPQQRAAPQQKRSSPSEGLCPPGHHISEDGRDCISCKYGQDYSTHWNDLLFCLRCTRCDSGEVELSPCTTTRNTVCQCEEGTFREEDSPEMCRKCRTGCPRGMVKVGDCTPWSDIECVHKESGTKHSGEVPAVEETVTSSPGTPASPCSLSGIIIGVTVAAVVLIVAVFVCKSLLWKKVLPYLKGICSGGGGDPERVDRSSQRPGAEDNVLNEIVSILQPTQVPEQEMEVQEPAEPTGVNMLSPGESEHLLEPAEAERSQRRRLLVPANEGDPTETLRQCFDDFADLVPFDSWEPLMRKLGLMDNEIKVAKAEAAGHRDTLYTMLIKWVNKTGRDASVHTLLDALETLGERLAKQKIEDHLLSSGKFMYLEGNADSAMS
Chain of PEG-3 (Q6IN02 whole entry, looked up): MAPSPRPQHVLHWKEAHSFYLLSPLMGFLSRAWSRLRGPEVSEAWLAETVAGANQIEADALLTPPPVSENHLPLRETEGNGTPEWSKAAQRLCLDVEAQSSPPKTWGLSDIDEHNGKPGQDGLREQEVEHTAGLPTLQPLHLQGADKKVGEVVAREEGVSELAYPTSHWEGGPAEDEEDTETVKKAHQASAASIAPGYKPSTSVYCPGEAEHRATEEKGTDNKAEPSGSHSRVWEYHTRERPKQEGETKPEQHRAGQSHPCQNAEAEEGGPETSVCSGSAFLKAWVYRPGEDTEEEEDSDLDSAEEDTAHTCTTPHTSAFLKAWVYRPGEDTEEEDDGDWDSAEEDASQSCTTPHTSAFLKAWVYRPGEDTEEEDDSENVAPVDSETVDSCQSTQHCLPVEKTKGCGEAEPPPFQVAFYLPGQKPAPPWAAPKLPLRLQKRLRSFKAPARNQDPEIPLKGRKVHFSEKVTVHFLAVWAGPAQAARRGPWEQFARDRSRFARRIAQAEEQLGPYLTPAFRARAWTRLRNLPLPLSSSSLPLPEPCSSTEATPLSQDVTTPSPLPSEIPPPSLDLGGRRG

SMILES: COc1cc(NC(=O)c2[nH]cnc2C(N)=O)cc(C(=O)Nc2cccc(C(F)(F)F)c2)c1
- inhibition [1]: 101% (active)
- activity [2]: 86.1%
- activity [3]: 53.4%
- activity, % sensitization [4]: 36.3%
- activity, % sensitization [5]: 52.5%
- activity, % sensitization [6]: 5.71%
- activity, % sensitization [7]: 43.7%

SMILES: Cc1cc2oc3ccc(NCCC4CCCN4C)cc3c(=O)c2cc1C (configuration not stated)
- inhibition [8]: 10.1% (inactive)
- activation (fluorescence interference) [9]: 4.87% (inactive)

SMILES: Cc1ccsc1/C=N/NC(=O)Cc1cc(=O)[nH][nH]1
- inhibition [8]: 17.5% (inactive)
- activation (fluorescence interference) [9]: 8.37% (inactive)

SMILES: O=C(Nc1ccc(C(=O)N2CCOCC2)cc1)Nc1cccc(C(F)(F)F)c1
- inhibition [1]: 84.2% (active)
- inhibition [10]: 58.5% (active)
- inhibition [11]: 108%
- inhibition [12]: 94.7%

SMILES: O=C(CC(O)(C(F)(F)F)C(F)(F)F)Nc1ccc(Cl)c(Cl)c1
- inhibition [1]: 103% (active)
- activity [2]: 61.6%
- activity [3]: 63.1%

SMILES: Cc1cccc(NC(=O)c2nc(S(=O)(=O)Cc3ccccc3)ncc2Cl)c1
- inhibition [1]: 103% (active)
- inhibition [13]: 98.3% (active)
- inhibition [10]: 96.7% (active)
- inhibition [14]: 100% (active)
- inhibition [15]: 103% (active)
- inhibition [11]: 86.6%
- inhibition [12]: 95.1%
- activity [2]: 55.2%
- activity [3]: 98.5%

SMILES: C#CCOCCOCCOCCNc1nc(N2CCN(C(=O)CCCCCCCCCCNC(=O)[C@H](CCCCN)n3cc(C)nn3)CC2)nc(N2CCN(C(=O)CCCCCCCCCCNC(=O)[C@H](CO)n3cc(CCCSC)nn3)CC2)n1
- inhibition [8]: 4.3% (inactive)
- activation (fluorescence interference) [9]: 3.38% (inactive)

SMILES: CCN(CC)S(=O)(=O)c1ccc(NC(=O)c2cccnc2Cl)c(NC(=O)c2cccnc2Cl)c1
- inhibition [1]: 75.5% (active)
- inhibition [14]: 91.6% (active)
- inhibition [15]: 62.3% (active)

SMILES: Cc1[nH]c(=O)c(C(=O)/C=C/c2ccccc2)c2c1CCCC2
- inhibition [1]: 103% (active)
- inhibition [14]: 81.1% (active)
- inhibition [15]: 105% (active)

SMILES: c1ccc(C[C@H]2CNCCN2CCC23CC4CC(CC(C4)C2)C3)cc1
- inhibition [8]: 1.61% (inactive)
- activation (fluorescence interference) [9]: -3.75% (inactive)

SMILES: CC1CCCCC1NC(=O)/C(C#N)=C/C=C/c1ccccc1[N+](=O)[O-] (configuration not stated)
- inhibition [1]: 103% (active)
- inhibition [14]: 50.3% (active)
- inhibition [15]: 106% (active)

SMILES: CCOC(=O)/C(=C\c1ccc([N+](=O)[O-])cc1)C(=O)c1cc(C(C)=O)c(Nc2ccccc2)s1
- inhibition [1]: 100% (active)
- activity [2]: 95.3%
- activity [3]: 95.6%

SMILES: Cc1ccc(CS(=O)(=O)c2ncc(Cl)c(C(=O)Nc3nnc(C)s3)n2)cc1
- inhibition [1]: 103% (active)
- inhibition [14]: 31.5% (inactive)
- inhibition [15]: 104% (active)
- activity [2]: 97.2%
- activity [3]: 97.2%

SMILES: COc1ccc(N(CCC(=O)NCCc2ccccc2)S(=O)(=O)c2ccc(C)cc2C)cc1
- inhibition [8]: 35.9% (inactive)
- activation (fluorescence interference) [9]: 3.62% (inactive)

SMILES: O=C1Nc2ccc([N+](=O)[O-])cc2C1=Nc1cccc(CO)c1
- inhibition [8]: 39.8% (inactive)
- activation (fluorescence interference) [9]: -4.07% (inactive)

SMILES: Cc1ccc(-c2ccc(/C=N/NC(=O)CN3CCOCC3)o2)cc1[N+](=O)[O-]
- inhibition [8]: 27.9% (inactive)
- activation (fluorescence interference) [9]: -3.95% (inactive)

SMILES: COc1cccc(NC(=O)[C@H](Cc2c[nH]c3ccccc23)NC(=O)[C@@H]2Cc3ccccc3CN2)c1
- inhibition [1]: 98.2% (active)

SMILES: O=[N+]([O-])c1c(NCCO)cc(Sc2nc3ccccc3s2)c2nonc12
- inhibition [1]: 102% (active)
- inhibition [8]: 19.9% (inactive)
- activation (fluorescence interference) [9]: 4.65% (inactive)

SMILES: COc1cccc(/C=N/Nc2cc(C)nc(-c3ccccc3O)n2)c1O
- inhibition [1]: 99.7% (active)
- inhibition [13]: 94.4% (active)
- inhibition (PEG-3 [16]): 100%
- inhibition (PEG-3 [17]): 102%

SMILES: CC1=NN(c2ccc(Cl)c(C(=O)O)c2)C(=O)/C1=C/c1ccc(-c2ccccc2[N+](=O)[O-])o1
- inhibition [8]: 16.8% (inactive)
- activation (fluorescence interference) [9]: 6.42% (inactive)

SMILES: CCCCCCCCCCOC(=O)Cn1c(COc2ccc(C)cc2)[n+](C)c2ccccc21
- inhibition [1]: 103% (active)
- inhibition [8]: 81.3% (active)
- activation (fluorescence interference) [9]: 25.8% (inactive)
- IC50 [18]: > 100 µM (inactive)

SMILES: Cc1ccc(S(=O)(=O)N2CCN(C(=O)c3ccccc3-c3nc4ccccc4s3)CC2)c(C)c1
- inhibition [8]: 34.1% (inactive)
- activation (fluorescence interference) [9]: 4.66% (inactive)

SMILES: COCC(C)OC(=O)c1c(N)n(CCCN2CCOCC2)c2nc3ccccc3nc12 (configuration not stated)
- inhibition [8]: 12.4% (inactive)
- activation (fluorescence interference) [9]: 0.94% (inactive)

SMILES: COc1ccc(C(CCN(Cc2ccc(OC)c(OC)c2)C(=O)CCl)c2ccccc2)cc1 (configuration not stated)
- inhibition [1]: 103% (active)
- activity [2]: 99.7%
- activity [3]: 99.7%

SMILES: COc1ccc(-c2nc3cc(C)ccn3c2NC2CCCCC2)cc1SC1CCCCC1
- inhibition [8]: 15.6% (inactive)
- activation (fluorescence interference) [9]: -1.22% (inactive)

SMILES: C[C@@H](CN1CCC[C@H]1CN1C(N)=NC[C@@H]1Cc1ccccc1)N1C[C@@H](Cc2ccccc2)N(CCCC2CCCC2)C1=N
- inhibition [8]: 11.8% (inactive)
- activation (fluorescence interference) [9]: 7.13% (inactive)

SMILES: COc1ccccc1C1C(C#N)=C(N)Oc2c1c(-c1ccccc1)nn2-c1ccccc1 (configuration not stated)
- inhibition [8]: 19.9% (inactive)
- activation (fluorescence interference) [9]: 5.51% (inactive)

SMILES: O=C(Cc1cc(=O)[nH][nH]1)N/N=C/c1ccccc1[N+](=O)[O-]
- inhibition [8]: 5.01% (inactive)
- activation (fluorescence interference) [9]: 0.43% (inactive)

SMILES: C=CCn1c(N)c(C(=O)OCC(C)C)c2nc3ccccc3nc21
- inhibition [8]: 19.4% (inactive)
- activation (fluorescence interference) [9]: 12% (inactive)

SMILES: CN(C)CC(O)COc1ccc(C(C)(C)c2ccc(OCC(O)CN(C)C)cc2)cc1 (configuration not stated)
- inhibition [1]: 94.2% (active)
- inhibition [13]: 53% (active)
- inhibition (PEG-3 [16]): 101%
- inhibition (PEG-3 [17]): 99.7%

SMILES: Cc1c(-c2nn(C)c(=O)c3ccccc23)oc2ccc(F)cc2c1=O
- inhibition [8]: 77.4% (active)
- activation (fluorescence interference) [9]: 2.5% (inactive)

SMILES: CC(=O)Nc1ccc(NC(=O)C(C)OC(=O)c2ccccc2C(=O)c2ccc(Cl)c([N+](=O)[O-])c2)cc1 (configuration not stated)
- inhibition [1]: 102% (active)
- inhibition [10]: 72.6% (active)
- inhibition [11]: 102%
- inhibition [12]: 98.8%

SMILES: CCC(C)(C)c1ccc(OCC(=O)N(C)C)c(C(C)(C)CC)c1
- inhibition [8]: 17.9% (inactive)
- activation (fluorescence interference) [9]: 8.45% (inactive)

SMILES: Nc1ccc2nn(-c3ccc(Cl)cc3)nc2c1
- inhibition [8]: 35.8% (inactive)
- activation (fluorescence interference) [9]: 0.47% (inactive)

SMILES: O=C(N/N=C\c1cccnc1)c1cc(-c2ccccc2)nc2c(Cl)cccc12
- inhibition [8]: 11.8% (inactive)
- activation (fluorescence interference) [9]: 2.87% (inactive)

SMILES: C#CCOCCOCCOCCNc1nc(N2CCN(C(=O)C([C@@H](C)O)n3cc([C@@H](N)CCCCN)nn3)CC2)nc(N2CCN(C(=O)[C@H](CCCCN)n3cc(CN)nn3)CC2)n1 (some centres not stated)
- inhibition [8]: 1.31% (inactive)
- activation (fluorescence interference) [9]: -7.33% (inactive)

SMILES: CN1CCN(c2ccccc2NC(=O)COc2ccc(C3CCCCC3)cc2)CC1
- inhibition [8]: 7.86% (inactive)
- activation (fluorescence interference) [9]: 2.41% (inactive)

SMILES: COc1ccc2sc(-c3ccccc3OC)c(-c3ccc(OCCN4CCCC4)cc3)c2c1
- inhibition [8]: 27.1% (inactive)
- activation (fluorescence interference) [9]: 6.49% (inactive)
